Reference: the supplement of paper PMC11732987, “Enantioselective OTUD7B fragment discovery through chemoproteomics screening and high-throughput optimisation” (Communications Chemistry, 2025)
A number with no mark means an inactive call.

How the values were obtained:
Test in all cases: log2 ratio of Biotin-Ahx-Ub-VS probe labelling (fragment/DMSO); higher = less target engagement (more negative = stronger competition), active = hit call of the paper (q ≤ 0.05, log2 ratio ≤ -1)
Details in all cases: compound concentration: 200 uM; treatment time: 3 h
ALG13 = target: T1, ALG13 (UniProt Q9NP73)
T1 sequence (whole entry): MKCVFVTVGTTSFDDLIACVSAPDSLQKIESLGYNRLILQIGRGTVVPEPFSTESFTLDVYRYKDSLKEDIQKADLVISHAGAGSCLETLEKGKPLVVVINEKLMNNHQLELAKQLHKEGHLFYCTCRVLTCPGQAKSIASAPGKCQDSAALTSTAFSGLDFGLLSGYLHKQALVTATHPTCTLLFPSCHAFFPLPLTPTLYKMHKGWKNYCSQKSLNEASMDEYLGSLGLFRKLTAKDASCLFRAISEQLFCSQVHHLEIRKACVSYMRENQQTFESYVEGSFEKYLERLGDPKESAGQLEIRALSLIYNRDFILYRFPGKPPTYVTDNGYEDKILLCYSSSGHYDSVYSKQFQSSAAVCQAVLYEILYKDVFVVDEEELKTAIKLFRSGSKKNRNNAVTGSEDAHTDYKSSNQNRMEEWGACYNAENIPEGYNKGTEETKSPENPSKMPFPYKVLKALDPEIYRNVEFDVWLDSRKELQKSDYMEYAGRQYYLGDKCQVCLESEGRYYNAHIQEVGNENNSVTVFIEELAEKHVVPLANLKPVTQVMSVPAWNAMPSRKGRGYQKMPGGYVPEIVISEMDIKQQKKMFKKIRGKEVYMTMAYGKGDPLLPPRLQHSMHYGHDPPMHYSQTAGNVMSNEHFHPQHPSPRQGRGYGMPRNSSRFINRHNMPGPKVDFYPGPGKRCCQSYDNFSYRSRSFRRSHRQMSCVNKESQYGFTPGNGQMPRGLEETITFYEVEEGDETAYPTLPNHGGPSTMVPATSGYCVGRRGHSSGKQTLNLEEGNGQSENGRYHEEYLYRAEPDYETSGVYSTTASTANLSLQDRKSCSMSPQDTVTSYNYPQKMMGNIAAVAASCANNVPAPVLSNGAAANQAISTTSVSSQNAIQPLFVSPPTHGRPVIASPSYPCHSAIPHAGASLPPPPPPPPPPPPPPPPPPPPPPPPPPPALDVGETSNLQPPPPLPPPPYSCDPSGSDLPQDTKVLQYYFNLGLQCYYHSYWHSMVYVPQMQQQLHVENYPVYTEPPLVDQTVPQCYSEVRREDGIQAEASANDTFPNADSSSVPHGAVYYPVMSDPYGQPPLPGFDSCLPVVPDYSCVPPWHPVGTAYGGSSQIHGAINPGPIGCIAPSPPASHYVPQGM
Summary of the method: (§1)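 Labelling with Biotin-Ahx-Ub-VS (0.5 µM final, 1 h) followed a 3 h triplicate treatment of HEK293T lysate (495 µg per sample, Tris/CHAPS/IGEPAL buffer with protease inhibitors) with fragment at 200 µM or vehicle. Labelled DUBs were NeutrAvidin-enriched, digested with LysC and trypsin, and run by diaPASEF LC-MS/MS. The values, average log2 fragment/vehicle ratios by unpaired t-test, come from global-median-normalised Spectronaut label-free quantities. Proteins with ≥2 unique peptides were used.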

ATXN3 = ATXN3 (UniProt P54252)
Summary of the method: as §1

BAP1 = target: T2, BAP1 (UniProt Q92560)
T2 sequence (whole entry): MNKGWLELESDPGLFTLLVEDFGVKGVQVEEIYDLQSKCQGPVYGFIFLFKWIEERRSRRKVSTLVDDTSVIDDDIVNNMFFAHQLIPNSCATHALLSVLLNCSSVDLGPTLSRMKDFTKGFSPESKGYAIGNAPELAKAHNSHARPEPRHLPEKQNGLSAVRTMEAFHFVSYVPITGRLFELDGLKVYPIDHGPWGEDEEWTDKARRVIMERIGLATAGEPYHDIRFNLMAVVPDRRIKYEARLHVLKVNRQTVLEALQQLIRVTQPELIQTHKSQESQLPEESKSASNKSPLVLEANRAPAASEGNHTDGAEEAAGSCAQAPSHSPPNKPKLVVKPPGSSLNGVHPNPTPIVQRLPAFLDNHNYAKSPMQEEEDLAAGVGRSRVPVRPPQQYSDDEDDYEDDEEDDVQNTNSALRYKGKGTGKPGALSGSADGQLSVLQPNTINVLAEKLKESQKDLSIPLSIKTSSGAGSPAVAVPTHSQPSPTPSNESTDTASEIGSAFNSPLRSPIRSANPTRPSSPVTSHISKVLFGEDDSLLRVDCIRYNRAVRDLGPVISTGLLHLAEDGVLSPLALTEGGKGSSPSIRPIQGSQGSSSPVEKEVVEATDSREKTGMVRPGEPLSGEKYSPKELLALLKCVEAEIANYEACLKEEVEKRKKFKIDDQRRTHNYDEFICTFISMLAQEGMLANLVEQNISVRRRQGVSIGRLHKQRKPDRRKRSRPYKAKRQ
Summary of the method: as §1

EIF3F = EIF3F (UniProt O00303)
Summary of the method: as §1

EIF3H = EIF3H (UniProt O15372)
Summary of the method: as §1

FAM105A = target: T3, FAM105A (UniProt Q9NUU6)
T3 sequence (whole entry): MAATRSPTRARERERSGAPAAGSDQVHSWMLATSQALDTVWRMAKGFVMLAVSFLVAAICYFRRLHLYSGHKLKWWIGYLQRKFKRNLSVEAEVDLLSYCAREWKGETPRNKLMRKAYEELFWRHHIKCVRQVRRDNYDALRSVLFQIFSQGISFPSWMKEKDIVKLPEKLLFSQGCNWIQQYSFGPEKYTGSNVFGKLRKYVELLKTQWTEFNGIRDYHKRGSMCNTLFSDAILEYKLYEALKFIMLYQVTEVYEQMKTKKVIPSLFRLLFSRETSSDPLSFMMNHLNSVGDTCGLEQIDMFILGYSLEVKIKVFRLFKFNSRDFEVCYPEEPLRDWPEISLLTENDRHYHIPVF
Summary of the method: as §1

OTUB1 = OTUB1 (UniProt Q96FW1)
Summary of the method: as §1

OTUD4 = target: T4, OTUD4 (UniProt Q01804)
T4 sequence (whole entry): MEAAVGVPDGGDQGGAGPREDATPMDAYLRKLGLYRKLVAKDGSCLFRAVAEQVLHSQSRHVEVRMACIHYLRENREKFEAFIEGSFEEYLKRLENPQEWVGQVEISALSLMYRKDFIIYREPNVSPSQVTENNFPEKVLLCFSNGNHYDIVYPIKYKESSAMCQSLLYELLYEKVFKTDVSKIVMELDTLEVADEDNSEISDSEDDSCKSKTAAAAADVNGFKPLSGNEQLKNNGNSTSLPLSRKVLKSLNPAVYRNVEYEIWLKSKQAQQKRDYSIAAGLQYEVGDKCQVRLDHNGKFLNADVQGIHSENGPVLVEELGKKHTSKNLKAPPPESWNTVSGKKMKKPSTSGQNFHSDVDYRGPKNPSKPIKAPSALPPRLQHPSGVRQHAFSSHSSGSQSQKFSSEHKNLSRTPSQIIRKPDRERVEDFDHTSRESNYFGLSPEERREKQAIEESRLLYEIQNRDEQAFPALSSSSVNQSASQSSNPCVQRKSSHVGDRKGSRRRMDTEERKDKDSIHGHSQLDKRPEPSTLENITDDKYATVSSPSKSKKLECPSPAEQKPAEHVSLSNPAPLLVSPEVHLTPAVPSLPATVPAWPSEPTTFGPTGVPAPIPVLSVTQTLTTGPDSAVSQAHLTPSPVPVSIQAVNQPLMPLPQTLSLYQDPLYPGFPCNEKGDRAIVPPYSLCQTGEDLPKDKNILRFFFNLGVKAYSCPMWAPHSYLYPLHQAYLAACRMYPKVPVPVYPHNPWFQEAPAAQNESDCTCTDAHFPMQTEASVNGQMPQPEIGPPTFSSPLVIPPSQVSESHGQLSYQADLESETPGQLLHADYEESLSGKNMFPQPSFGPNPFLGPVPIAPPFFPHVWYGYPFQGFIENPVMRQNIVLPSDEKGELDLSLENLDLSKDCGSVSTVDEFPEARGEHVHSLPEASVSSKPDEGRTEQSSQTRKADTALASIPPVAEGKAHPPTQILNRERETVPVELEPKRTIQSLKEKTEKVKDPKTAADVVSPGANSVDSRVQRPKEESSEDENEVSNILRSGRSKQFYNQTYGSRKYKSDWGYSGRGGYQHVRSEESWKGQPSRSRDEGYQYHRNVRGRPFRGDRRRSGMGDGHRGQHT
Summary of the method: as §1

OTUD5 = target: T5, OTUD5 (UniProt Q96G74)
T5 sequence (whole entry): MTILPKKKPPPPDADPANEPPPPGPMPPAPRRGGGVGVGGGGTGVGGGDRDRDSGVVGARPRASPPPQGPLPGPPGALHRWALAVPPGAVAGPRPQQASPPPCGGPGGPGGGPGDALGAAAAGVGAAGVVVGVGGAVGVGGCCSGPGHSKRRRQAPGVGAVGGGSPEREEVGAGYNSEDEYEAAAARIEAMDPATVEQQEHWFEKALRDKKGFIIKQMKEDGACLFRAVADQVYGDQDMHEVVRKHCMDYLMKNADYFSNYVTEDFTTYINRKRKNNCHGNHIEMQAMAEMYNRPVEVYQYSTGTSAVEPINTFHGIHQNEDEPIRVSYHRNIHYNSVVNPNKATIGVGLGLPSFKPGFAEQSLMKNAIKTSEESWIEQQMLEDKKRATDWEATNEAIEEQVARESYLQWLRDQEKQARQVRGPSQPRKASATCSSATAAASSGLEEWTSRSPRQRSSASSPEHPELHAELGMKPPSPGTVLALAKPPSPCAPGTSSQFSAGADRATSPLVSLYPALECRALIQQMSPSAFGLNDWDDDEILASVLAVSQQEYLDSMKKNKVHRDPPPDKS
Summary of the method: as §1

Sequence of OTUB1 (Q96FW1 whole entry): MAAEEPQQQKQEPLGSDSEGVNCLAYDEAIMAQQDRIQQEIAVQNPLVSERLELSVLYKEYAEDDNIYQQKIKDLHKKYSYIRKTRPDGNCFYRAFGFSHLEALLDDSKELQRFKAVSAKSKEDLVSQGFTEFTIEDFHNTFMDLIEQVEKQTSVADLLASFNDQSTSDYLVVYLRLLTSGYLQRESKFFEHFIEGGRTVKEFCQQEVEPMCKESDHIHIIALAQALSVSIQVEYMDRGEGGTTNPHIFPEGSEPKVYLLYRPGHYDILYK
Sequence of EIF3H (O15372 whole entry): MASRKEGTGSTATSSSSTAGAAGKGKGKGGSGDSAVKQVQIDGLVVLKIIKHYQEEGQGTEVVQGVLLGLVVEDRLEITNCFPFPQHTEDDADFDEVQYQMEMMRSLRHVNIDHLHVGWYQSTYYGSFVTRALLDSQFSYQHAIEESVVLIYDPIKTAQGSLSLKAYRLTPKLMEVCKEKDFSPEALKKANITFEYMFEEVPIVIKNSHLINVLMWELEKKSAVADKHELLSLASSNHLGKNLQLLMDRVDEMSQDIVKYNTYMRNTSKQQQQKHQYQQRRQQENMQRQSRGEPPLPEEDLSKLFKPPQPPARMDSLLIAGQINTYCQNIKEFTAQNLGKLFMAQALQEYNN
Sequence of EIF3F (O00303 whole entry): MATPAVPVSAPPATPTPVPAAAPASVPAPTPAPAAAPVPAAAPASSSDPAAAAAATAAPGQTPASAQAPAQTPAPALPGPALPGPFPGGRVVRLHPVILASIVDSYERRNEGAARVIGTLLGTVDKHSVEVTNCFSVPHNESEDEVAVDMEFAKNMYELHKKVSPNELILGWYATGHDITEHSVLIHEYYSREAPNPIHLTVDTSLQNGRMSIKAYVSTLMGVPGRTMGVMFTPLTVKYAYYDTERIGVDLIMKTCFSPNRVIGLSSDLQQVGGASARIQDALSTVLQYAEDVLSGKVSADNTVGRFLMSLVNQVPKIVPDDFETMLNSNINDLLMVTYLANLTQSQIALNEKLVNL
Sequence of ATXN3 (P54252 whole entry): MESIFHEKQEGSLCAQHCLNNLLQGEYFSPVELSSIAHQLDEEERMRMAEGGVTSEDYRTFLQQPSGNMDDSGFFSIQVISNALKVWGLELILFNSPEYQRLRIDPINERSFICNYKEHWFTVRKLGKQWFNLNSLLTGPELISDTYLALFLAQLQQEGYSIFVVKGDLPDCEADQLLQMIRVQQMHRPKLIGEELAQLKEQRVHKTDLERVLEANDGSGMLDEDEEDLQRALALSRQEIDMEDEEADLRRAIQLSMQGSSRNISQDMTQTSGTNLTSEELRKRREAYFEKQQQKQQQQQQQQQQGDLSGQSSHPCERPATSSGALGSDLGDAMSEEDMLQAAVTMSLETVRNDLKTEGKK

O=C(CCl)N1CC=C(c2c[nH]c3ccccc23)CC1
log2 ratio of Biotin-Ahx-Ub-VS probe labelling (ALG13): -0.249 | log2 ratio of Biotin-Ahx-Ub-VS probe labelling (ATXN3): -1.2 (active) | log2 ratio of Biotin-Ahx-Ub-VS probe labelling (BAP1): -1.95 (active) | log2 ratio of Biotin-Ahx-Ub-VS probe labelling (EIF3F): -0.308 | log2 ratio of Biotin-Ahx-Ub-VS probe labelling (EIF3H): 0.184 | log2 ratio of Biotin-Ahx-Ub-VS probe labelling (FAM105A): -0.087 | log2 ratio of Biotin-Ahx-Ub-VS probe labelling (OTUB1): -0.218 | log2 ratio of Biotin-Ahx-Ub-VS probe labelling (OTUD4): -0.412 | log2 ratio of Biotin-Ahx-Ub-VS probe labelling (OTUD5): -1.27 (active)
